The panel holds about 83,000 compounds, 20% with a hit somewhere; the sample as a whole holds those more often.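 Results are percent growth after 48 hours of single-concentration exposure. 100 means growth as in untreated cells, lower positive values show inhibition; negative values down to -100 show cell death.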 Calls of active or inactive are those of the source. The calls were made as follows: active = growth percent below 10; inactive = the rest.
Legend:
Assay in all cases: NCI-60 one-dose screen, 48 h (100 = growth as untreated, 0 = no growth, -100 = all killed)
Conditions in all cases: 10 µM unless noted
RPMI-8226 leukemia = tested on: RPMI-8226 leukemia
OVCAR-8 ovarian = tested on: OVCAR-8 ovarian
OVCAR-5 ovarian = tested on: OVCAR-5 ovarian
SK-OV-3 ovarian = tested on: SK-OV-3 ovarian
IGROV1 ovarian = tested on: IGROV1 ovarian
OVCAR-3 ovarian = tested on: OVCAR-3 ovarian
HS 578T breast = tested on: HS 578T breast
NCI/ADR-RES ovarian = tested on: NCI/ADR-RES ovarian
OVCAR-4 ovarian = tested on: OVCAR-4 ovarian

Measured: growth

COc1ccc2c(c1)oc1c(C)c3c(c(C)c12)C(=O)N(CCOS(C)(=O)=O)C3=O
inactive: RPMI-8226 leukemia 94% | OVCAR-8 ovarian 103% | OVCAR-5 ovarian 91.6% | SK-OV-3 ovarian 120% | IGROV1 ovarian 88.4% | OVCAR-3 ovarian 118% | HS 578T breast 109% | NCI/ADR-RES ovarian 97.7%

COC1C(O)CC(OC2CC(OC3CC(O[C@@H]4C(=O)c5c(cc6cc(OC7CC(OC8CC(O)C(O)C(C)O8)C(O)C(C)O7)c(C)c(O)c6c5O)CC4[C@H](OC)C(=O)O)OC(C)C3O)OC(C)C2O)OC1C (stereo partly drawn)
inactive: RPMI-8226 leukemia 19% | OVCAR-8 ovarian 15.6% | OVCAR-5 ovarian 29.3% | OVCAR-4 ovarian 44.8% | SK-OV-3 ovarian 35.1% | IGROV1 ovarian 23.7% | OVCAR-3 ovarian 18% | HS 578T breast 23.5% | NCI/ADR-RES ovarian 63%

O=C(CSc1nnnn1-c1ccccc1)Nc1ccc(Oc2ccccc2)cc1
inactive: RPMI-8226 leukemia 117% | OVCAR-8 ovarian 97.3% | OVCAR-5 ovarian 92.2% | OVCAR-4 ovarian 101% | SK-OV-3 ovarian 102% | IGROV1 ovarian 61.9% | OVCAR-3 ovarian 100% | HS 578T breast 99.2% | NCI/ADR-RES ovarian 96.7%

NCCCNc1nc2ccccc2c2c(=O)c3cc(Cl)ccc3sc12
inactive: OVCAR-4 ovarian 33.4% | SK-OV-3 ovarian 77.6% | HS 578T breast 43%
active: RPMI-8226 leukemia -37.9% | OVCAR-8 ovarian -48.4% | OVCAR-5 ovarian -11.5% | IGROV1 ovarian -1.46% | OVCAR-3 ovarian -60% | NCI/ADR-RES ovarian -4.11%

COCCn1cc(-c2csc(-c3c[nH]c4ccccc34)n2)c2cccnc21
inactive: RPMI-8226 leukemia 43.8% | OVCAR-8 ovarian 38.6% | OVCAR-5 ovarian 75.7% | OVCAR-4 ovarian 44.3% | SK-OV-3 ovarian 49.5% | IGROV1 ovarian 41.8% | OVCAR-3 ovarian 20.7% | HS 578T breast 57.4% | NCI/ADR-RES ovarian 12.7%

Cc1ccc(OCCOCCOCCOc2ccc(C)n(O)c2=S)c(=S)n1O
inactive: RPMI-8226 leukemia 31.2% | OVCAR-8 ovarian 39.3% | OVCAR-5 ovarian 38.5% | OVCAR-4 ovarian 20.5% | SK-OV-3 ovarian 64.9% | IGROV1 ovarian 72% | OVCAR-3 ovarian 15.9% | HS 578T breast 56.3% | NCI/ADR-RES ovarian 16.4%

N#Cc1c(-c2ccccc2)cc(-c2ccccc2)n(CCCCC(=O)NO)c1=O
active: RPMI-8226 leukemia 0.83% | NCI/ADR-RES ovarian -16.2%
inactive: OVCAR-8 ovarian 15.6% | OVCAR-5 ovarian 13.6% | SK-OV-3 ovarian 42.1% | IGROV1 ovarian 20% | OVCAR-3 ovarian 20.5% | HS 578T breast 27.4%

Cc1nc2sc(C(=O)Nc3ccccn3)c(N)c2cc1C(C)O (stereo not drawn)
inactive: RPMI-8226 leukemia 94.5% | OVCAR-8 ovarian 92.5% | OVCAR-5 ovarian 77.9% | OVCAR-4 ovarian 81% | IGROV1 ovarian 70.4% | OVCAR-3 ovarian 76.5% | HS 578T breast 74.7% | NCI/ADR-RES ovarian 74.2%

COCCOC(C)C(/C=N/NC(N)=S)=N/NC(N)=S (stereo not drawn)
active: OVCAR-4 ovarian 9.81%
inactive: RPMI-8226 leukemia 36.2% | OVCAR-8 ovarian 57.1% | OVCAR-5 ovarian 97.7% | SK-OV-3 ovarian 93.3% | IGROV1 ovarian 21.2% | OVCAR-3 ovarian 13.9% | HS 578T breast 83.3% | NCI/ADR-RES ovarian 52.7%

O=C(Nc1ccccc1O)c1ccc(CNc2ccnc(C(F)(F)F)c2)cc1
inactive: OVCAR-8 ovarian 38.8% | OVCAR-5 ovarian 76.6% | OVCAR-4 ovarian 52.5% | SK-OV-3 ovarian 58.6% | IGROV1 ovarian 59.9% | OVCAR-3 ovarian 76.2% | NCI/ADR-RES ovarian 18.4%
active: RPMI-8226 leukemia 1.91%

Ic1ccc(Nc2nc3nonc3nc2Nc2ccc(I)cc2)cc1
active: RPMI-8226 leukemia -36.6% | OVCAR-8 ovarian 6.55% | SK-OV-3 ovarian -19.9% | OVCAR-3 ovarian 9.01%
inactive: OVCAR-5 ovarian 34% | OVCAR-4 ovarian 19.3% | IGROV1 ovarian 28.5% | HS 578T breast 19.2%

CCN(CC)C(=O)C1=C(C)NC(=O)NC1c1ccc2c(c1)OCO2 (stereo not drawn)
inactive: RPMI-8226 leukemia 102% | OVCAR-8 ovarian 106% | OVCAR-5 ovarian 105% | OVCAR-4 ovarian 111% | SK-OV-3 ovarian 111% | IGROV1 ovarian 99.6% | OVCAR-3 ovarian 113% | HS 578T breast 96.7% | NCI/ADR-RES ovarian 104%

Cc1nn(-c2ccc([N+](=O)[O-])cc2)c2ncnc(N/N=C/c3ccccc3O)c12
active: RPMI-8226 leukemia 1.23% | SK-OV-3 ovarian 3.11% | IGROV1 ovarian 9.22%
inactive: OVCAR-8 ovarian 14.5% | OVCAR-5 ovarian 55.8% | OVCAR-4 ovarian 16.5% | OVCAR-3 ovarian 27.3%

COCCn1cc(-c2nc(-c3cc4cccnc4n3C)cs2)c2ccccc21
inactive: RPMI-8226 leukemia 55.7% | OVCAR-8 ovarian 39% | OVCAR-5 ovarian 49% | OVCAR-4 ovarian 25.1% | SK-OV-3 ovarian 58.7% | IGROV1 ovarian 43.7% | OVCAR-3 ovarian 31.5% | HS 578T breast 61.5% | NCI/ADR-RES ovarian 13.3%

O=C(C1=Cc2cc3ccccc3n2Cc2cnnn21)c1ccc(F)cc1
inactive: RPMI-8226 leukemia 92.4% | OVCAR-8 ovarian 99.4% | OVCAR-5 ovarian 115% | OVCAR-4 ovarian 95% | SK-OV-3 ovarian 94.6% | IGROV1 ovarian 90% | OVCAR-3 ovarian 104% | HS 578T breast 90.8% | NCI/ADR-RES ovarian 101%
